Source: the supplement of paper PMC8371130
Counter-ions that a name gives are not always drawn.

Test system: HL-1
Experiment: relative cell viability (CellTiter-Glo) vs DMSO control (% of DMSO control); higher = more viable cells
Procedure, shortened: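 HL-1 mouse atrial cardiomyocytes were seeded into 384-well plates at 1000 cells per well along with compounds at 40, 200, 1000 or 5000 nM in 0.01% DMSO. After one day, the cells were moved to a hypoxic workstation (1% O2) for 48 h and then reoxygenated for 24 h in a normal incubator, while others remained in normoxia for the same period. Cell viability was measured by CellTiter-Glo luminescence and normalised to vehicle-treated control cells.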

[1] = oxygen condition: hypoxia 48 h (1% O2) + reoxygenation 24 h, 40 nM
[2] = oxygen condition: hypoxia 48 h (1% O2) + reoxygenation 24 h, 200 nM
[3] = oxygen condition: hypoxia 48 h (1% O2) + reoxygenation 24 h, 1000 nM
[4] = oxygen condition: hypoxia 48 h (1% O2) + reoxygenation 24 h, 5000 nM
[5] = oxygen condition: normoxia 72 h, 40 nM
[6] = oxygen condition: normoxia 72 h, 200 nM
[7] = oxygen condition: normoxia 72 h, 1000 nM
[8] = oxygen condition: normoxia 72 h, 5000 nM

Row | SMILES | relative cell viability [1] | relative cell viability [2] | relative cell viability [3] | relative cell viability [4] | relative cell viability [5] | relative cell viability [6] | relative cell viability [7] | relative cell viability [8]
1 | CN(Cc1cnc2nc(N)nc(N)c2n1)c1ccc(C(=O)N[C@@H](CCC(=O)O)C(=O)O)cc1 [Abitrexate] | 75.8 | 51.7 | 42.5 | 42 | 58.2 | 52.2 | 41.8 | 43.9
2 | C[C@H](N[C@@H](CCc1ccccc1)C(=O)O)C(=O)N1CCC[C@H]1C(=O)O [Enalaprilat dihydrate] | 104 | 106 | 102 | 110 | 104 | 99 | 107 | 109
3 | CCN(CCCc1ccccc1)CCCc1ccccc1 [Alverine Citrate] | 107 | 110 | 102 | 110 | 102 | 105 | 106 | 113
4 | C[C@H]1c2cccc(O)c2C(=O)C2=C(O)[C@]3(O)C(=O)C(C(N)=O)=C(O)[C@@H](N(C)C)[C@@H]3[C@@H](O)[C@@H]21 [Doxycycline HCl] | 102 | 104 | 105 | 107 | 105 | 106 | 95.6 | 92.9
5 | O=C(O)C1(C(=O)O)CCC1.[NH2-].[NH2-].[Pt+2] [Carboplatin] | 110 | 109 | 95.3 | 112 | 100 | 106 | 108 | 119
6 | CCC(C)(C)C(=O)O[C@H]1C[C@@H](C)C=C2C=C[C@H](C)[C@H](CC[C@@H]3C[C@@H](O)CC(=O)O3)[C@H]21 [Simvastatin] | 109 | 108 | 99.2 | 3.87 | 111 | 103 | 50.4 | 2.69
7 | CCOC(=O)C1=C[C@@H](OC(CC)CC)[C@H](NC(C)=O)[C@@H](N)C1 [Oseltamivir phosphate] | 94.9 | 99.4 | 99.5 | 111 | 103 | 101 | 105 | 111
8 | COc1ccccc1OCC(O)CN1CCN(CC(=O)Nc2c(C)cccc2C)CC1 (stereo not drawn) [Ranolazine dihydrochloride] | 88.7 | 89.7 | 86.8 | 108 | 98.5 | 97.1 | 98.8 | 110
9 | NS(=O)(=O)c1cc2c(cc1C(F)(F)F)NC(Cc1ccccc1)NS2(=O)=O (stereo not drawn) [Bendroflumethiazide] | 93.6 | 98.4 | 101 | 106 | 104 | 100 | 105 | 110
10 | CC(C)C[C@H](NC(=O)[C@@H](O)[C@H](N)Cc1ccccc1)C(=O)O [Ubenimex] | 99.1 | 95.6 | 98.2 | 103 | 101 | 98.8 | 99.7 | 108
11 | CCOc1cc(N)c(Cl)cc1C(=O)NCC1CN(Cc2ccc(F)cc2)CCO1 (stereo not drawn) [Mosapride citrate] | 105 | 106 | 104 | 104 | 104 | 109 | 103 | 109
12 | NS(=O)(=O)Cc1noc2ccccc12 [Zonisamide] | 105 | 108 | 107 | 115 | 108 | 112 | 116 | 103
13 | CO[C@H]1C[C@@H]2CC[C@@H](C)[C@@](O)(O2)C(=O)C(=O)N2CCCC[C@H]2C(=O)O[C@H]([C@H](C)C[C@@H]2CC[C@@H](OCCO)[C@H](OC)C2)CC(=O)[C@H](C)/C=C(\C)[C@@H](O)[C@@H](OC)C(=O)[C@H](C)C[C@H](C)/C=C/C=C/C=C/1C [Everolimus] | 79.5 | 75 | 73.9 | 87.5 | 70.4 | 66.9 | 66.5 | 69.7
14 | CN(Cc1ccc(C(C)(C)C)cc1)Cc1cccc2ccccc12 [Butenafine HCl] | 98.1 | 104 | 106 | 109 | 104 | 100 | 106 | 110
15 | COc1cc2c(cc1O)CC[C@@H]1[C@@H]2CC[C@]2(C)[C@@H](O)CC[C@@H]12 [2-Methoxyestradiol] | 106 | 104 | 102 | 112 | 102 | 105 | 102 | 109
16 | COc1ccccc1N1CCN(CC(O)COc2cccc3ccccc23)CC1 (stereo not drawn) [Naftopidil] | 103 | 101 | 104 | 101 | 102 | 100 | 102 | 103
17 | CCN(CC)CC#CCOC(=O)C(O)(c1ccccc1)C1CCCCC1 (stereo not drawn) [Oxybutynin chloride] | 94.2 | 99.1 | 98.7 | 98.8 | 104 | 96.3 | 91.2 | 107
18 | CCN1CCN(c2cc(-c3ccc(F)cc3)c3c(n2)CCCCCC3)CC1 [Blonanserin] | 101 | 99.5 | 91.2 | 49.4 | 103 | 93.3 | 93.5 | 51.2
19 | NC(N)=Nc1nc(CSCC/C(N)=N/S(N)(=O)=O)cs1 [Famotidine] | 103 | 101 | 114 | 120 | 107 | 101 | 97.9 | 108
20 | Cc1cn([C@H]2C[C@H](N=[N+]=[N-])[C@@H](CO)O2)c(=O)[nH]c1=O [Zidovudine] | 106 | 109 | 119 | 112 | 110 | 110 | 112 | 109
21 | CC1CNc2c(cccc2S(=O)(=O)N[C@@H](CCCNC(=N)N)C(=O)N2CC[C@@H](C)C[C@@H]2C(=O)O)C1 (stereo partly drawn) [Argatroban] | 97.7 | 97.5 | 94.6 | 106 | 97.3 | 95.6 | 97.6 | 106

Row | SMILES | relative cell viability [1] | relative cell viability [2] | relative cell viability [3] | relative cell viability [4] | relative cell viability [5] | relative cell viability [6] | relative cell viability [7] | relative cell viability [8]
22 | Cc1ccc(N(CC2=NCCN2)c2cccc(O)c2)cc1 [Phentolamine mesilate] | 96.2 | 94.7 | 107 | 106 | 102 | 104 | 108 | 115
23 | CN(CCOc1ccc(CC2SC(=O)NC2=O)cc1)c1ccccn1 (stereo not drawn) [Rosiglitazone HCl] | 107 | 93.8 | 101 | 109 | 100 | 93.8 | 104 | 107
24 | Cc1cccc(Nc2ccncc2S(=O)(=O)NC(=O)NC(C)C)c1 [Torsemide] | 103 | 102 | 107 | 106 | 106 | 112 | 112 | 105
25 | NC(=O)OCC(COC(N)=O)c1ccccc1 [Felbamate] | 101 | 106 | 96.3 | 110 | 110 | 107 | 105 | 110
26 | CN1CCC(=C2c3ccccc3C=Cc3ccccc32)CC1 [Cyproheptadine HCl] | 97.1 | 95.8 | 102 | 110 | 100 | 98.1 | 102 | 118
27 | Cc1onc(-c2ccccc2)c1C(=O)N[C@@H]1C(=O)N2[C@@H]1SC(C)(C)[C@@H]2C(=O)O [Oxacillin sodium monohydrate] | 104 | 107 | 96.5 | 110 | 103 | 101 | 110 | 109
28 | CC(C)NCC(O)COc1cccc2ccccc12 (stereo not drawn) [Propranolol HCl] | 99.8 | 109 | 103 | 109 | 107 | 100 | 92.5 | 106
29 | CC(=O)OCC(=O)[C@@]12N=C(C)O[C@@H]1C[C@H]1[C@@H]3CCC4=CC(=O)C=C[C@]4(C)[C@H]3[C@@H](O)C[C@@]12C [Deflazacort] | 90.6 | 90.3 | 97.1 | 77.3 | 89.6 | 92.4 | 95.6 | 99.2
30 | CN[C@@H]1[C@H](O)[C@H](NC)[C@H]2O[C@@]3(O)C(=O)C[C@@H](C)O[C@H]3O[C@@H]2[C@H]1O [Spectinomycin  hydrochloride] | 105 | 102 | 102 | 109 | 107 | 86.5 | 101 | 101
31 | CCOC(=O)OC(C)OC1=C(C(=O)Nc2ccccn2)N(C)S(=O)(=O)c2ccccc21 (stereo not drawn) [Ampiroxicam] | 110 | 102 | 104 | 121 | 101 | 101 | 102 | 120
32 | C=C1c2cccc(O)c2C(=O)C2=C(O)[C@]3(O)C(=O)C(C(N)=O)=C(O)[C@@H](N(C)C)[C@@H]3[C@@H](O)[C@H]12 [Methacycline hydrochloride] | 98.1 | 99.7 | 107 | 109 | 102 | 105 | 103 | 99.7
33 | CO[C@H]1C(=O)[C@]2(C)[C@@H](OC)C[C@H]3OC[C@@]3(OC(C)=O)[C@H]2[C@H](OC(=O)c2ccccc2)[C@]2(O)C[C@H](OC(=O)[C@H](O)[C@@H](NC(=O)OC(C)(C)C)c3ccccc3)C(C)=C1C2(C)C [Cabazitaxel] | 32.1 | 34.3 | 39.6 | 36.6 | 24.7 | 27.2 | 26.8 | 29.7
34 | CCCCCOC(=O)Nc1nc(=O)n([C@@H]2O[C@H](C)[C@@H](O)[C@H]2O)cc1F [Capecitabine] | 104 | 94.1 | 106 | 119 | 105 | 113 | 119 | 129
35 | CC1=C(C(=O)OC(C)C)C(c2cccc([N+](=O)[O-])c2)C(C(=O)OC2CN(C(c3ccccc3)c3ccccc3)C2)=C(N)N1 (stereo not drawn) [Azelnidipine] | 104 | 110 | 106 | 112 | 109 | 110 | 112 | 119
36 | CCCc1cc(=O)[nH]c(=S)[nH]1 [Propylthiouracil] | 106 | 105 | 107 | 120 | 99.3 | 108 | 107 | 110
37 | O=c1c(-c2ccc(O)cc2)coc2cc(O)ccc12 [Daidzein] | 107 | 102 | 105 | 113 | 107 | 107 | 105 | 118
38 | CC1(C)S[C@@H]2[C@H](NC(=O)[C@H](N)c3ccc(O)cc3)C(=O)N2[C@H]1C(=O)O [Amoxicillin] | 104 | 103 | 111 | 114 | 104 | 100 | 106 | 108
39 | Cc1nc(Nc2ncc(C(=O)Nc3c(C)cccc3Cl)s2)cc(N2CCN(CCO)CC2)n1 [Dasatinib] | 71.8 | 87.1 | 80.2 | 90.2 | 85.9 | 88.5 | 82.1 | 89.2
40 | COc1ccc(CNc2nc(N3CCC[C@H]3CO)ncc2C(=O)NCc2ncccn2)cc1Cl [Avanafil] | 91.6 | 99.7 | 97.5 | 103 | 101 | 102 | 97.1 | 107
41 | COc1cc2nc(N3CCN(C(=O)c4ccco4)CC3)nc(N)c2cc1OC [Prazosin HCl] | 102 | 101 | 109 | 109 | 101 | 100 | 106 | 109
